Source: PubChem BioAssay
ST2 IL33 inh: inhibitors of human ST2 (IL1RL1) binding to IL-33, primary screen, biochemical, AlphaLISA. actives 2.3% (n = 78,000). Interleukin-1 receptor-like 1 (Homo sapiens), Q01638. inhibition, % for hits at 17 µM. AlphaLISA ST2-Fc/biotin-IL-33 interaction, 1 h; in the data active = inhibition above about 30%
Target sequence (Q01638 whole entry, looked up): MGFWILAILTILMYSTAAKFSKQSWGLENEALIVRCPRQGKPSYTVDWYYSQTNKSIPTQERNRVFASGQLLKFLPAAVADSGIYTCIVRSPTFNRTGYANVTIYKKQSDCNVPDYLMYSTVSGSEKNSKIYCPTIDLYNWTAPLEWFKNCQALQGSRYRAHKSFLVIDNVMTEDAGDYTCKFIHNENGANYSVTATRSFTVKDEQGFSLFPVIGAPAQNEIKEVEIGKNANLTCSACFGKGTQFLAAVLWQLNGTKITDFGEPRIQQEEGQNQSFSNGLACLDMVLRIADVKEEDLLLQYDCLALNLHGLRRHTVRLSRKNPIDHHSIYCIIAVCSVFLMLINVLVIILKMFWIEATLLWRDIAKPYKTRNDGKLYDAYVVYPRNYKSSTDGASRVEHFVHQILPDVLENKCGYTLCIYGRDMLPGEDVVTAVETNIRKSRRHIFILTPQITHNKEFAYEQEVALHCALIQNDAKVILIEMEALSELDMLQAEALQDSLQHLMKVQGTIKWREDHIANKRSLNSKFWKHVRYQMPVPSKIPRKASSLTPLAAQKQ
Active calls of the source: *; i = inactive; ! = not active in a repeat. Only a selection was taken, and hits are over-represented in it overall.

SMILES | ST2 IL33 inh
CCOC(=O)Cn1nnc(-c2ccc(Br)cc2)n1 | i
COc1cc(OC)cc(C(=O)N(c2ccc(F)cc2)C2C=CS(=O)(=O)C2)c1 (stereo unspecified) | i
N#C/C(=C\c1ccco1)c1nc(-c2ccc(Br)cc2)cs1 | 32%*
CCOc1ccc(C2NC(=O)c3c(sc4c3CCCC4)N2)cc1OCC (stereo unspecified) | i
CCOc1ccccc1/C=C1\N=C(c2ccc(Cl)cc2)OC1=O | i
CCN(Cc1ccccc1F)C(=O)c1nn(C)c2ccccc12 | i
CCCNC(=O)c1nn2c(c1Cl)NC(c1ccc(OC)cc1)CC2C(F)(F)F (stereo unspecified) | i
Cc1ccc2[nH]c3c(c2c1)CN(C(=O)C1CCCN(CC(N)=O)C1)CC3 (stereo unspecified) | i
CCC(C)NC(=O)C1CC(=O)N(c2ccc(F)cc2)C1 (stereo unspecified) | 33%*
Cc1ccc(Nc2cc(C)nc(Nc3ccc(NC(=O)c4ccc(Br)cc4)cc3)n2)cc1 | i
Cc1cccc(NC(=O)CSc2nnc(C(O)c3ccccc3)n2-c2ccccc2)c1C (stereo unspecified) | i
CCOc1ccc(C(=O)Nc2ccc3nn(-c4ccc(OC)c(Cl)c4)nc3c2)cc1[N+](=O)[O-] | 40%*
Cc1nc2ccccc2c2c1C(=O)N(C(C)Cc1ccccc1)C2=O (stereo unspecified) | 34%*
COCc1cc(C)nc(N2CCCCC2)c1C#N | i
COC(=O)Cc1[nH]nc2c1C(C(C)C)C(C#N)=C(N)O2 (stereo unspecified) | i
O=C(c1cc([N+](=O)[O-])ccc1N1CCOCC1)N1CCOCC1 | i
Nc1ccc(Nc2ccccc2)c(Cl)c1 | 44%*
Cc1ccc(NC(=O)Cn2cc(F)c(=O)n(CC(=O)Nc3ccc(C)cc3)c2=O)cc1 | i
O=C(c1cn2cccnc2n1)N1CCOC(c2ccc(Cl)c(Cl)c2)C1 (stereo unspecified) | i
O=C(Nc1ccc(N2CCOCC2)cc1)c1ccc(Br)cc1 | i
Nc1ccc(Cl)c2c1C(=O)c1ccccc1C2=O | 42%*
O=C(C1CC2(CCNCC2)CN1)N1CCc2nnc(-c3ccccc3)n2CC1 (stereo unspecified) | i
COc1ccc(Cl)cc1C(=O)NC1CCCC1 | i
Cc1nnc2c(NCC3CCCO3)nc3ccccc3n12 (stereo unspecified) | i
NC[C@H]1O[C@@H](CO)[C@@H](O)[C@H]1N1CCN(c2ccc(F)cc2)CC1 | i
SMILES | ST2 IL33 inh
Cc1ccc(-c2nc3sccn3c2Nc2ccccc2C)cc1 | i
Cc1cc(C)cc(-n2c(CN3CCNCC3)nc3cccnc32)c1 | i
CCCC(=O)Nc1ccc(Nc2nc(C)cc(N(C)C)n2)cc1 | i
N#C/C(=C\c1cccc(F)c1)c1nc(-c2cc3ccccc3oc2=O)cs1 | i
CCc1cccc(NC2CC(=O)N(c3cccc(Cl)c3)C2=O)c1 (stereo unspecified) | i
COc1ccc(C2=NN3C(C2)c2ccccc2OC3c2ccco2)cc1 (stereo unspecified) | i
COc1ccccc1/C=C/C1=NC(=C\c2ccc(Cl)c(Cl)c2)/C(=O)O1 | i
O=C1CC(Nc2ccc(Br)cc2)C(=O)N1c1cccc(Cl)c1 (stereo unspecified) | 32%*
O=[N+]([O-])c1ccc(-c2nc3ccccc3o2)cc1 | i
CCOc1ccc(N(CC)C(=O)Cc2c(C(=O)O)[nH]c3ccc(Cl)cc23)cc1 | i
CC(C)Cn1cc(C(=O)N2CCN(C3CCCCC3)CC2)c2c3ccccc3n(C)c2c1=O | i
CCN1CCc2c(sc(NC(=O)COc3ccccc3)c2C(=O)OC)C1 | i
Cc1cc(NC(=O)c2c(F)cccc2F)nc2c1c(=O)oc1ccccc12 | i
COC(=O)[C@@H]1CCCN1Cc1cnc2c(-c3ccccc3)cnn2c1 | i
Cc1cc(N2N=C(c3ccccc3)CC2=O)nc(-c2ccccc2O)n1 | 31%*
Cc1ccccc1NS(=O)(=O)c1ccc(NS(=O)(=O)c2ccc(F)cc2)cc1 | i
COc1ccc(OC)c(CNc2ccc3c(c2)ncn3C)c1 | 36%*!
CC(C)(C)NC(=O)CN1C(=O)S/C(=C\c2ccccc2)C1=O | i
Cc1c(CC(Cl)(Cl)Cl)c2c(n1-c1ccc([N+](=O)[O-])cc1)CCCC2=O | 41%*
CN1C[C@@H](NC(=O)c2ccccn2)C[C@H]1c1nc(-c2ccncc2)no1 | i
O=c1cc(-c2ccc(O)cc2)oc2c([C@@H]3O[C@H](CO)[C@@H](O[C@@H]4O[C@H](CO)[C@@H](O)[C@H](O)[C@H]4O)[C@H](O)[C@H]3O)c(O)cc(O)c12 | 50%*
CC1=C(C(N)=O)C(c2ccccc2Cl)n2nc(SCc3ccccc3F)nc2N1 (stereo unspecified) | i
Cc1ccccc1Cn1c(-c2ccccc2F)nc2ccccc2c1=O | i
COc1cccc(NC(=O)NC[C@H]2O[C@@H](CO)[C@@H](O)[C@H]2N2CCC(C)CC2)c1 | i
CCOC(=O)c1c(NC(=O)CCCn2nc([N+](=O)[O-])cc2C)sc2c1CCC(C)C2 (stereo unspecified) | i
SMILES | ST2 IL33 inh
CC1(C)CC[C@]2(C(=O)O[C@@H]3O[C@H](CO)[C@@H](O)[C@H](O)[C@H]3O)[C@H](O)C[C@]3(C)C(=CCC4[C@@]5(C)CC[C@H](O[C@@H]6OC[C@@H](O)[C@H](O)[C@H]6O)[C@@](C)(C(=O)O)C5CC[C@]43C)[C@@H]2C1 (stereo partly specified) | i
COc1ccccc1CNC(=O)CN(c1ccccc1Cl)S(=O)(=O)c1ccccc1 | i
CCOC(=O)Nc1ccc(C(C)CC)cc1 (stereo unspecified) | i
O=S(=O)(NCc1ccccc1)N[C@H]1COC[C@@H]1N1CCCC1 | i
Fc1ccc(Nc2cccc3nccnc23)cc1 | 49%*
Cc1ccc(C(NC(=O)Cc2nc(C)sc2C)c2ccncc2)cc1 (stereo unspecified) | i
CCOc1ccc(-n2c(SCC(=O)N3CCC(C)CC3)nc3c(c2=O)SCC3)cc1 | i
